The source of these data is PubChem BioAssay AID1863 (Southern Research Specialized Biocontainment Screening …, 2009).

Out of some 300,000 compounds screened, about 480 (0.16%) were called active. These entries were drawn from the full list. Entries with a potency or affinity are not part of this list. Values without a mark were called inactive.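 How the source made its calls: active means inhibition over 29.93%, a cutoff 3 SD above the screen mean, later confirmed by dose response; inconclusive means inhibition over 29.93% but no dose response follow-up; inactive means inhibition at most 29.93% or unconfirmed.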

The test can be described thus: inhibitors of PhoP regulon expression, primary screen, Salmonella Typhimurium, GFP reporter (AID 1863).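 Further: 0% = low Mg2+ inducing control and 100% = high Mg2+ repressing control.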 The following applies: S. Typhimurium PhoP-regulated promoter GFP reporter, 4 h; at 50 µM; active compounds read high.
In the case of `Cc1cc(-n2cc(Br)c(=O)[nH]c2=O)nc(-c2ccccc2)n1`, the inhibition (as a rule, the change of the read-out against control, counted positive when it falls) was -4.05%.

Consider `O=C(C1CCC1)N1CCc2cc(S(=O)(=O)NCCN3CCN(c4ccccc4F)CC3)ccc21`, for which the inhibition was 13.8%. Under `Cc1cc(C)cc(NC(=O)CC2NCCNC2=O)c1` (centres undefined) stands -1.2%; under `O=C(CC1CCS(=O)(=O)C1)Nc1ccc[nH]c1=O` (centres undefined), -5.21%; under `Cc1sc2ccccc2[n+]1CC(=O)c1ccccc1`, 2.11%. Under `Cc1sc2cc3c(c(C(=O)c4ccccc4)[n+]2c1C)-c1cccc2cccc-3c12` stands -2.96%. Under `CCCNC(=O)c1cn(CC)c2cc(N3CCN(C(=O)c4ccco4)CC3)c(F)cc2c1=O` stands -3.25%; under `CCn1cc(C(=O)N[C@H](C)c2ccccc2)c(=O)c2cc(F)c(N3CCN(C)CC3)cc21`, 4.39%; under `CCn1cc(C(=O)NCC(C)C)c(=O)c2cc(F)c(N3CCN(C(=O)c4ccco4)CC3)cc21`, 5.43%.

As to `CCn1cc(C(=O)NCCC(C)C)c(=O)c2cc(F)c(N3CCN(C)CC3)cc21`, the inhibition was 8.97%. `CCn1cc(C(=O)NN)c(=O)c2cc(F)c(N3CCN(C)CC3)cc21`: the inhibition was 3.03%.

In the case of `COc1ccc(CC2(CO)CCN(C(C)COc3ccccc3)CC2)cc1` (centres undefined), the inhibition is -5.24%. For the compound `O=C(NC(=S)Nc1ccc(S(=O)(=O)Nc2ncccn2)cc1)c1ccc(Br)cc1`, the inhibition is -1.85%. The result for `Cc1cccc(NC(=O)c2cc(NC(=O)C3CC=CCC3C(=O)O)ccc2N2CCOCC2)c1` (centres undefined) reads 13.8%; that for `CCN(CC(=O)Nc1c(F)cccc1F)C(=O)C1(c2ccccc2)CC1`, -5.13%; that for `CCC(=O)c1cn(CC(=O)NCc2cccnc2)c2ccccc12`, 3.99%.

As to `Cc1cc(C)cc(OC(=O)CCN2C(=O)C3C4C=CC(C5CC45)C3C2=O)c1` (centres undefined), the inhibition is 1.31%. Turning to `CCOc1ccc2nc(NC(=O)C3CCN(S(=O)(=O)c4cnc[nH]4)CC3)sc2c1`, the inhibition was 1.27%.

With `CN(C)c1cccc(C(=O)OCC(=O)N2CCc3ccccc3C2)c1`, the inhibition is -2.35%.

In the case of `CC1CCN(c2nc3c(c(=O)n(C)c(=O)n3C)n2Cc2ccccc2)CC1`, the inhibition was 0.23%. As for `O=[N+]([O-])c1ccc(NC(=S)NCC(c2cccnc2)N2CCOCC2)cc1` (centres undefined), the inhibition was -4.57%. Take `CCCCNC(=O)c1cn(CC)c2cc(N3CCN(C(=O)c4ccco4)CC3)c(F)cc2c1=O`: the inhibition was -7.68%. For `CCCCCNC(=O)c1cn(CC)c2cc(N3CCN(C)CC3)c(F)cc2c1=O`, the inhibition was 4.54%. On to `C/C(=N\OC(=O)c1ccc(F)cc1)c1ccc(F)c(F)c1`, for which the inhibition is -1.74%.
